# Bcl-2 Bim block: disrupts Bim peptide binding to human Bcl-2. hit rate 0.06% among 190,000. inhibition, % at 10 µM. P10415. AID 950. Bead-based flow cytometry, Bim peptide-Bcl-2 binding; in the data active means inhibition above about 40%;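 further: 0% = no compound wells with probe peptide and 100% = reference peptide inhibitor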
# Bim-Bfl-1: inhibitors of Bim-Bfl-1 interaction, human; Bead-based flow cytometry, Bim-Bfl-1 binding inhibition; AID 1008; hit rate 0.12% among 190,000; Q16548; inhibition, % at 10 µM;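 further: 0% = wells without compound plus tracer and 100% = blocker peptide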
# PKD1 kinase inh: inhibitors of human PKD1 kinase; Q15139; PKD1 kinase fluorescence polarization assay; inhibition, % (test concentration not listed); hit rate 0.056% among 200,000; in the data active means inhibition above about 50%
# Bcl-W Bim block: inhibitors of Bim-Bcl-W interaction, human. hit rate 0.02% among 190,000. inhibition, % at 10 µM. bead-based flow cytometry, Bim peptide-Bcl-W binding. Q92843;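 further: 0% = bound tracer without compound and 100% = peptide blocker; higher means less fluorescent Bim peptide bound to Bcl-W beads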
# Bcl-XL Bim block: inhibitors of Bim-Bcl-XL interaction, human | Q07817 | Bim peptide-Bcl-XL binding, bead flow cytometry, fluorescence | inhibition, % at 10 µM | hit rate 0.04% among 190,000 | AID 1007
# Bcl-B Bim block: disrupts Bim peptide binding to human Bcl-B; Q9HD36; hit rate 0.073% among 190,000; AID 951; inhibition, % at 10 µM; bead-based flow cytometry;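 further: 0% = tracer peptide without compound and 100% = reference inhibitor peptide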
# FP interf 140K: interferes with fluorescence polarization in PKD inhibitor counter-screen | inhibition, % at 10 µM | 85 tested, under 10 active | shares compounds with PKD1 kinase inh | PKD1 FP assay interference counter-screen; call rule not given here
# * hit, by the source's call. Most compounds without a hit are left out; they make up all but 0.26% or so of the library. Unless noted, no stated cut-off is given here; in the data, active means inhibition above about 40%.
SMILES,Bcl-2 Bim block,Bim-Bfl-1,PKD1 kinase inh,Bcl-W Bim block,Bcl-XL Bim block,Bcl-B Bim block,others
CCN1CCN(c2ccc(N)cc2)CC1,-4,-2,3,1,-2,-1,
CCCCCc1nc2c(c(=O)c3ccccc3n2C)c(=O)n1C1CCCCCC1,-9,-12,-9,-7,-10,-15,
O=C1Nc2ccccc2/C1=C/c1cnc[nH]1,0,-2,69*,0,-2,-1,FP interf 140K=-24
CN(C)c1ccc(C=C2C(=O)NC(=O)NC2=O)cc1[N+](=O)[O-],13,48*,-8,16,5,7,
O=C(c1ccc(Cl)cc1)C1CCCN(Cc2ccc3ncccc3c2)C1 (stereo unspecified),0,1,-3,-1,1,3,
O=C1NC(=O)C(=Cc2ccc(-c3cc(Cl)ccc3[N+](=O)[O-])o2)C(=O)N1,9,45*,-6,8,-2,3,
COc1cc2c(cc1OC)-c1c(OC)c(OC)c(OC)c3ccnc(c13)C2=O,1,2,50*,4,5,-1,FP interf 140K=-18
COc1cc(CC2(CCc3ccncc3)C(=O)NC(=O)NC2=O)cc(OC)c1OC,0,-5,2,0,3,-5,
O=[N+]([O-])c1cccc(CN2CCN(Cc3ccc(Br)cc3)CC2)c1,0,-2,-6,3,0,-2,
O=C1NC(=O)C(=Cc2cc3c(cc2[N+](=O)[O-])OCO3)C(=O)N1,3,11,2,-1,-1,-1,
Cc1c2ccncc2c(C)c2c1[nH]c1ccccc12,5,12,87*,7,9,9,
CN1CCN(c2ccc(N)cc2)CC1,10,15,8,23,19,61*,
